# Inconclusive results are not listed. Activity calls are given as the source filed them. How the source made its calls, unless noted: active means hit-call score of the fitted dose curve at least 0.9, where 1 is the maximum; inconclusive means response in the unintended direction; inactive means score below 0.9.
# Legend:
# [1] = target: T1, Thyroid hormone receptor alpha (Rattus norvegicus) + Thyroid hormone receptor beta (Rattus norvegicus) (UniProt P18113+P63059); assay: TOX21_TR_LUC_GH3_Antagonist_Followup: Tox21 GH3 Thyroid Hormone Receptor Antagonism Luciferase Follow-Up Assay (AID 2283942)
# T1 sequence (P63059 whole entry, looked up): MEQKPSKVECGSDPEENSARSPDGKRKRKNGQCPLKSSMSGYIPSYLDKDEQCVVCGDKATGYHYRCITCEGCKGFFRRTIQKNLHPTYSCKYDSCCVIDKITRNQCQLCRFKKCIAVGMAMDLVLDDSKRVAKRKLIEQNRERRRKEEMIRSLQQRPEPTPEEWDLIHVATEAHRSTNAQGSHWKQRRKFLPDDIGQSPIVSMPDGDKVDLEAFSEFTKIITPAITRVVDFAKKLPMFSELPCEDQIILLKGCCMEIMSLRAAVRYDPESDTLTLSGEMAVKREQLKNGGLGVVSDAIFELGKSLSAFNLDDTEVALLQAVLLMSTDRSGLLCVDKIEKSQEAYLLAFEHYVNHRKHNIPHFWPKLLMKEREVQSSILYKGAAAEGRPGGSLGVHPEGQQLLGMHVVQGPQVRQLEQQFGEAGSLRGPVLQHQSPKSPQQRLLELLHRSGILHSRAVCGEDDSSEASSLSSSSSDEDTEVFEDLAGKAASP
# T1 sequence (P18113 whole entry, looked up): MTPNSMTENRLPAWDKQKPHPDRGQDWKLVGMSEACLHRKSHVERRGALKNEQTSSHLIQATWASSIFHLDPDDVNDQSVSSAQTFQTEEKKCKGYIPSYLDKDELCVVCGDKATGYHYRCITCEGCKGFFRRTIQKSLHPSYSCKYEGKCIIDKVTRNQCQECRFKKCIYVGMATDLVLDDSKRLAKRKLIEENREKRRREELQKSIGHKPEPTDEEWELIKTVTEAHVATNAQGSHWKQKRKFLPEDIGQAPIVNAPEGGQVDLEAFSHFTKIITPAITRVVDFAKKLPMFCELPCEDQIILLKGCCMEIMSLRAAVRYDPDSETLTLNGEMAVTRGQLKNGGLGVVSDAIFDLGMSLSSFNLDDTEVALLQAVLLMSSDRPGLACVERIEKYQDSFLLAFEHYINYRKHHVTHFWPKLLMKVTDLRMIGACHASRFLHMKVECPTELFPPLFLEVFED
# How it was run: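 Rat pituitary GH3 cells with a TRα/TRβ-driven luciferase reporter, 5 h attachment, then 15 concentrations (92 uM to 5nM final) plus 1.0 nM T3 agonist, 24 h at 37C/5% CO2. ONE-Glo luminescence; signal change fitted against DMSO baseline.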
# [2] = target: T1, Thyroid hormone receptor alpha (Rattus norvegicus) + Thyroid hormone receptor beta (Rattus norvegicus); assay: TOX21_TR_LUC_GH3_Agonist_Followup: Tox21 GH3 Thyroid Hormone Receptor Agonism Luciferase Follow-Up Assay (AID 2283939)
# How it was run: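 Rat GH3 cells (1,500/well) in serum-free assay medium, treated with 15-point series, 92 uM to 5 nM final, for 24 h at 37C. Luciferase via ONE-Glo luminescence; gain of signal fitted against DMSO, T3 positive control.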
# THRA (gene 7067) [3] = target: THRA (gene 7067) (UniProt P10827); assay: TOX21_TRA_COA_Agonist_Followup_ratio: Tox21 Thyroid Hormone Receptor alpha Agonism through Coactivator Recruitment Follow-Up Assay, Ratio (AID 2283948; active means hit-call score of the fitted dose curve at least 0.9, where 1 is the maximum; inactive means score below 0.9)
# THRA (gene 7067), sequence (P10827 whole entry, looked up, the tested form may be a part): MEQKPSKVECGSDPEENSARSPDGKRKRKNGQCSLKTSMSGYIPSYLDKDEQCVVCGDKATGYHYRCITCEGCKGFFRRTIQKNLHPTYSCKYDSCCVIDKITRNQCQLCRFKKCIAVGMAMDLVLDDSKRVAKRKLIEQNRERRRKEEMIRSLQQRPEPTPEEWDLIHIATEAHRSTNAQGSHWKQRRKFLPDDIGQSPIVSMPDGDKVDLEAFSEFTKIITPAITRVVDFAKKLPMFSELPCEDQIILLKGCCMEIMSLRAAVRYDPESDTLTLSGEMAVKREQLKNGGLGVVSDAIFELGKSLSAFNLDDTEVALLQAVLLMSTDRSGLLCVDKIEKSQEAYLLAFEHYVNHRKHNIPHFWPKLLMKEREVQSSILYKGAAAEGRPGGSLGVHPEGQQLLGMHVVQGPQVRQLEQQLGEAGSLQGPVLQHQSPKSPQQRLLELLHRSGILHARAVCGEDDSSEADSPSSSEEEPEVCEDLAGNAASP
# How it was run: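 Cell-free TR-FRET: GST-tagged TRα LBD (2.5 nM) with 0.10% BSA and compound, then fluorescein-SRC-2 peptide (200 nM) and Tb-anti-GST antibody (2 nM). Readout 520:495 nm ratio (ex 340 nm), normalized to DMSO (0%) and T3 (100%).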
# THRB (gene 7068) = THRB (gene 7068) (UniProt P10828); assay: TOX21_TRB_BLA_Agonist_Followup_ratio: Tox21 Thyroid Hormone Receptor beta Agonism Beta-lactamase (BLA) Follow-Up Assay, Ratio (AID 2283954)
# THRB (gene 7068), sequence (P10828 whole entry, looked up, the tested form may be a part): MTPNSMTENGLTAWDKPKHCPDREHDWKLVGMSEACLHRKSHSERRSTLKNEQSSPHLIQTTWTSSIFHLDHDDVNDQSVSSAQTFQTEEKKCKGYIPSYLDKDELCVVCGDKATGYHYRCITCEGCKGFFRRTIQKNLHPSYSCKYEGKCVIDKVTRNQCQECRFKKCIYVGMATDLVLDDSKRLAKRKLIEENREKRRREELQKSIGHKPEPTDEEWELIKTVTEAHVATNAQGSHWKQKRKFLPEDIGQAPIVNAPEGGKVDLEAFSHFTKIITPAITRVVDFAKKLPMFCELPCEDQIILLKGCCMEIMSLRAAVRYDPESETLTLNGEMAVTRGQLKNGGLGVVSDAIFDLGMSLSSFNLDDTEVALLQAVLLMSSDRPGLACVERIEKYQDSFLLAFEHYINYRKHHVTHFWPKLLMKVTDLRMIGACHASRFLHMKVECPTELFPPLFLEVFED
# How it was run: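 Human TRβ LBD–GAL4 DBD fusion in GeneBLAzer UAS-bla HEK293T cells; 11 concentrations in triplicate, 18 h at 37°C/5% CO2, T3 as agonist control. CCF4-AM substrate 2 h at room temperature; 460:530 nm ratio fitted for gain of signal versus DMSO.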
# [4] = TOX21_TRB_BLA_Agonist_Followup_viability: Viability Assessment in the Tox21 Thyroid Hormone Receptor beta Agonism Beta-lactamase (BLA) Follow-Up Assay (AID 2283956)
# How it was run: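 TRb-bla HEK293T cells (GAL4-DBD/human TRb LBD) in 2% charcoal-stripped FBS medium were exposed 18 h at 37C to 11 concentrations in triplicate. CellTiter-Glo ATP luminescence was read after 30 min at room temperature, with bidirectional fitting against DMSO.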
# THRA (gene 7067) [5] = target: THRA (gene 7067) (UniProt P10827); assay: TOX21_TRA_COA_Antagonist_Followup_ratio: Tox21 Thyroid Hormone Receptor alpha Antagonism through Coactivator Recruitment Follow-Up Assay, Ratio (AID 2283953)
# How it was run: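 520:495 nm emission ratio (excitation 340 nm) reports fluorescein-SRC-2 peptide recruitment to GST-TRα LBD by TR-FRET with Tb anti-GST antibody. Values were normalized to DMSO (0%) and T3 control wells (100%); loss of signal indicated antagonism.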
# PGR (gene 5241) [6] = target: PGR (gene 5241) (UniProt P06401); assay: TOX21_PR_LUC_Followup_Agonist: Tox21 HEK293 Progesterone Receptor (PR) Agonism Luciferase Follow-Up Assay (AID 2283937; active means hit-call score of the fitted dose curve at least 0.9, where 1 is the maximum; inactive means score below 0.9)
# PGR (gene 5241), sequence (P06401 whole entry, looked up): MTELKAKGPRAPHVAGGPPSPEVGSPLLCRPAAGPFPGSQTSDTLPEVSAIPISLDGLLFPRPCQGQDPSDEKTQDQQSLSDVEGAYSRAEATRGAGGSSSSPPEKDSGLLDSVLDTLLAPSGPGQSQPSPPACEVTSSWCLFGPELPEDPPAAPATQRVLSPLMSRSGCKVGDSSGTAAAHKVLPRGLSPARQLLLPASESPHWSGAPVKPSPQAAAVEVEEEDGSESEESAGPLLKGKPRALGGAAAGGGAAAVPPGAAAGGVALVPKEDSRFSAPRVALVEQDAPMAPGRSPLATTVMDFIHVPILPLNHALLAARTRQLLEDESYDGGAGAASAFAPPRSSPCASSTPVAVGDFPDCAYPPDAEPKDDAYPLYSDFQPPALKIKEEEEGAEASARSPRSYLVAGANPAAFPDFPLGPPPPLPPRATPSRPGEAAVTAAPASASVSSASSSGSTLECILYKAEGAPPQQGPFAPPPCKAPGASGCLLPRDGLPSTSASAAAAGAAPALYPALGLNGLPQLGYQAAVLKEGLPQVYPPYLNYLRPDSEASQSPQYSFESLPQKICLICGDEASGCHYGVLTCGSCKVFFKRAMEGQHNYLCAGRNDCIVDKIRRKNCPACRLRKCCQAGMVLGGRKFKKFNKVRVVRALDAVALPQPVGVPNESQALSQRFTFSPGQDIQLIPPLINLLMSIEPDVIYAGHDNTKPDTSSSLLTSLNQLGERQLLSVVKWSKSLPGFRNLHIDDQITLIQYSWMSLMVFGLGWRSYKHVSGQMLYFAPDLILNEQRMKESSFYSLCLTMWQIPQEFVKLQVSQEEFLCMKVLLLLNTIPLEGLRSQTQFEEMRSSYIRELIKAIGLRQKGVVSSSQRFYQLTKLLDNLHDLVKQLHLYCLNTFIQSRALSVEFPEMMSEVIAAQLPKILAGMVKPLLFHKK
# How it was run: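 Cells: HEK293-PR-A-luc, 3,000/well, 10% charcoal-stripped FBS assay medium. Compound added after 5 h; 16 h, 37C, 0% CO2. ONE-Glo luciferase, luminescence. Positive fit vs DMSO.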
# PGR (gene 5241) [7] = target: PGR (gene 5241) (UniProt P06401); assay: TOX21_PR_LUC_Followup_Antagonist: Tox21 HEK293 Progesterone Receptor (PR) Antagonism Luciferase Follow-Up Assay (AID 2283938);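 further: curve fitted upward as signal gain over DMSO baseline despite antagonist label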
# How it was run: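 HEK293-PR-A-luc cells, 3,000/well, preincubated 5 h at 37C before compound addition in DMSO; 16 h compound exposure at 37C. ONE-Glo luciferase luminescence read after 30 min at room temperature, fitted relative to DMSO baseline.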
# [8] = TOX21_PR_LUC_Followup_Antagonist_viability: Viability Assessment in the Tox21 HEK293 Progesterone Receptor (PR) Antagonism Luciferase Follow-Up Assay (AID 2283940)
# How it was run: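 Multiplexed viability counter-screen: after 5 days in charcoal-stripped-FBS medium, HEK293-PR-A-luc cells are plated, pinned with DMSO-dissolved compounds for 16 h at 37C, and ATP content is quantified luminescently via CellTiter-Glo.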
# [9] = TOX21_PR_LUC_Followup_Agonist_viability: Viability Assessment in the Tox21 HEK293 Progesterone Receptor (PR) Agonism Luciferase Follow-Up Assay (AID 2283941);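 further: loss of signal means cytotoxicity so actives lower viability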
# How it was run: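 Cells were kept 5 days in charcoal-stripped serum medium before plating HEK293-PR-A-luc at 3,000 cells/well. After 5 h they received DMSO-dissolved compound and incubated 16 h at 37C. Viability was taken from CellTiter-Glo ATP luminescence.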
structure (smiles),measurement,setting,value
C=C(C)[C@H]1Cc2c(ccc3c2O[C@@H]2COc4cc(OC)c(OC)cc4[C@@H]2C3=O)O1,AC50,[1],5.29 µM (active)
C[N+]1(C)CCCCC1,outcome,[2],inactive
same,outcome,THRA (gene 7067) [3],inactive
same,outcome,THRB (gene 7068),inactive
same,outcome,[4],inactive
CSC1=N[C@@](C)(c2ccccc2)C(=O)N1Nc1ccccc1,outcome,[1],inactive
same,outcome,THRA (gene 7067) [5],inactive
CCC(=O)Nc1ccc(Cl)c(Cl)c1,outcome,PGR (gene 5241) [6],inactive
same,outcome,PGR (gene 5241) [7],inactive
same,outcome,[8],inactive
same,outcome,[9],inactive
CCOP(=S)(OCC)Oc1ccc([N+](=O)[O-])cc1,AC50,PGR (gene 5241) [7],4.86 µM (active)
same,outcome,[8],inactive

# — PubChem BioAssay (EPA / NIEHS)
